Consider seven molecules from PubChem BioAssay (NCI).

Experiment [1] in a line: NCI Yeast Anticancer Drug Screen. Data for the rad50 strain (AID 155).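 Also: 0% = growth of vehicle-only cultures of the same strain.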 To be noted: S. cerevisiae rad50 strain growth inhibition, active compounds read high. The method in brief: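 Cells are treated with compound, grown, and their growth is then scored against vehicle-only cultures of the same repair-deficient yeast strain.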
The nature of experiment [2]: NCI Yeast Anticancer Drug Screen. Data for the mec2-1 strain (AID 157). The settings on record: S. cerevisiae mec2-1 strain, active compounds read high. The method in brief:
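Vehicle-treated cultures served as reference for growth inhibition of compound-exposed mec2-1 yeast.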

A short description of experiment [3]: NCI Yeast Anticancer Drug Screen. Data for the cln2 rad14 strain (AID 165).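 Also: 0% = growth equal to vehicle treated cultures.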 The settings on record: S. cerevisiae cln2 rad14 strain, active compounds read high. In outline: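 Each compound was tested on cln2 rad14 yeast. Inhibition of growth was calculated against vehicle-exposed controls.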
Experiment [4] in a line: NCI Yeast Anticancer Drug Screen. Data for the bub3 strain (AID 167). To be noted: S. cerevisiae bub3 mutant strain, active compounds read high. In outline: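 Part of a panel of yeast mutants defective in DNA damage repair or cell cycle regulation. Each strain is grown with compound, and inhibition is calculated relative to solvent-treated cultures.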
Experiment [5] can be described thus: NCI Yeast Anticancer Drug Screen. Data for the mlh1 rad18 strain (AID 175). To be noted: S. cerevisiae mlh1 rad18 strain growth inhibition, active compounds read high. The method in brief: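 Vehicle-treated cultures served as the reference for growth inhibition in a yeast strain carrying DNA damage repair alterations exposed to each compound.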
Experiment [6] in a line: NCI Yeast Anticancer Drug Screen. Data for the sgs1 mgt1 strain (AID 161).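 Also: 0% = growth of cultures given vehicle only.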 To be noted: S. cerevisiae sgs1 mgt1 strain, active compounds read high. The method in brief:
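Test agents were incubated with a DNA-repair-mutant yeast strain. Growth was then read and compared against vehicle-treated controls.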

Setting [7] is: at 5.0 µM (retest, dose inferred, filed as 0.5).
The mark [8] stands for this setting: at 50.0 µM (retest, dose inferred, filed as 5.0).

About 79,000 compounds went through this panel and 15% of them were active in at least one assay; those are over-represented in the sample as a whole. Unmarked numbers belong to inactive results. Active and inactive are the calls of the source. Rule as the data show it: active = growth inhibition above about 70%; inactive = the rest.

In the case of `Nc1ccccc1/C=C1/Sc2cc[nH]c2C1=O`, the growth inhibition is 2% in experiment [1] (setting [7]); 5% in experiment [1] (setting [8]); 4.9% in experiment [1] (at 50.0 µM); 1% in experiment [2] (setting [7]); -1% in experiment [2] (setting [8]); 5.55% in experiment [2] (at 50.0 µM). Moreover, the growth inhibition in experiment [3] (setting [7]) was -1%; in experiment [3] (setting [8]) it was -3%; in experiment [3] (at 50.0 µM), 3.1%; in experiment [4] (setting [7]) it was 15%; in experiment [4] (setting [8]), 40%; in experiment [4] (at 50.0 µM), 83.8% (active). Besides, the growth inhibition was 3% in experiment [5] (setting [7]), 10% in experiment [5] (setting [8]) and -9.8% in experiment [5] (at 50.0 µM).
On to `Cc1cccc(-c2nnc(-c3cccc(C)c3)o2)c1`, for which the growth inhibition is 39% in experiment [1] (setting [7]); 44% in experiment [1] (setting [8]); 54.8% in experiment [1] (at 50.0 µM); 30% in experiment [2] (setting [7]); 43% in experiment [2] (setting [8]); 14.7% in experiment [2] (at 50.0 µM). Besides, the growth inhibition in experiment [3] (setting [7]) is 53%; in experiment [3] (setting [8]), 33%; in experiment [3] (at 50.0 µM), 43.2%; in experiment [4] (setting [7]), 54%; in experiment [4] (setting [8]), 66%; in experiment [4] (at 50.0 µM) it was 55%. In addition, the growth inhibition in experiment [5] (setting [7]) was 32%; in experiment [5] (setting [8]) it was 44%; in experiment [5] (at 50.0 µM), 23.4%.
Consider `CCOC(=O)C(=C=C=C(c1ccccc1)c1ccccc1)C(=O)OCC`, for which the growth inhibition in experiment [1] (setting [7]) was -3%; in experiment [1] (setting [8]), 6%; in experiment [1] (at 50.0 µM), 33.9%; in experiment [2] (setting [7]) it was -2%; in experiment [2] (setting [8]), 17%; in experiment [2] (at 50.0 µM), 23.5%. Further, the growth inhibition in experiment [6] (setting [7]) was -3%; in experiment [6] (setting [8]), 40%; in experiment [6] (at 50.0 µM), 78.2% (active); in experiment [4] (setting [7]) it was -4%; in experiment [4] (setting [8]) it was 6%; in experiment [4] (at 50.0 µM) it was 31%. Moreover, the growth inhibition was -4% in experiment [5] (setting [7]), 6% in experiment [5] (setting [8]) and 50.5% in experiment [5] (at 50.0 µM).
Turning to `N#Cc1c(-c2ccc(Cl)cc2)c2c(n(C3OC(CO)C(O)C(O)C3O)c1=S)CCCC2` (stereo not given), the growth inhibition in experiment [1] (setting [7]) was -3%; in experiment [1] (setting [8]), 88% (active); in experiment [1] (at 50.0 µM), 9.95%; in experiment [2] (setting [7]) it was -2%; in experiment [2] (setting [8]), 77% (active); in experiment [2] (at 50.0 µM), 10.5%. Besides, the growth inhibition is -1% in experiment [6] (setting [7]); 96% (active) in experiment [6] (setting [8]); -8.85% in experiment [6] (at 50.0 µM); 3% in experiment [4] (setting [7]); 96% (active) in experiment [4] (setting [8]); 1% in experiment [4] (at 50.0 µM). Moreover, the values for the growth inhibition in experiment [5] (setting [7]), in experiment [5] (setting [8]) and in experiment [5] (at 50.0 µM) were -2%, 96% (active) and 14.9%, respectively.
In the case of `COc1ccc(C2=C(Cl)C(=O)N(c3ccc(O)cc3)C(=O)C2(Cl)Cl)cc1`, the growth inhibition in experiment [1] (setting [7]) was 18%; in experiment [1] (setting [8]), 99% (active); in experiment [1] (at 50.0 µM) it was 57.7%; in experiment [2] (setting [7]) it was 13%; in experiment [2] (setting [8]), 99% (active); in experiment [2] (at 50.0 µM), 59.7%. For the same molecule, the growth inhibition in experiment [3] (setting [7]) was 4%; in experiment [3] (setting [8]), 98% (active); in experiment [3] (at 50.0 µM), 58%; in experiment [4] (setting [7]) it was 3%; in experiment [4] (setting [8]), 99% (active); in experiment [4] (at 50.0 µM), 47.9%. Moreover, the results for the growth inhibition in experiment [5] (setting [7]), in experiment [5] (setting [8]) and in experiment [5] (at 50.0 µM) were 15%, 98% (active) and 58.2%, respectively.
As for `CCCCCCCCCCCC(=O)N(CCCCCCCCC)CC(O)C(O)C(OC1OC(CO)C(O)C(O)C1O)C(O)CO` (stereo not given), the growth inhibition is -2% in experiment [2] (setting [7]); 95% (active) in experiment [2] (setting [8]); 85% (active) in experiment [2] (at 50.0 µM); -36% in experiment [6] (setting [7]); 96% (active) in experiment [6] (setting [8]); 85.7% (active) in experiment [6] (at 50.0 µM). Besides, the growth inhibition in experiment [3] (setting [7]) is -17%; in experiment [3] (setting [8]), 91% (active); in experiment [3] (at 50.0 µM), 66.5%; in experiment [4] (setting [7]) it was 6%; in experiment [4] (setting [8]), 96% (active); in experiment [4] (at 50.0 µM) it was 86.3% (active). For the same molecule, the growth inhibition in experiment [5] (setting [7]) is 1%; in experiment [5] (setting [8]), 97% (active); in experiment [5] (at 50.0 µM) it was 62%.
In the case of `CN(Cc1cc(Cl)cc(Cl)c1O)Cc1c(O)ccc2ccccc12`, the growth inhibition in experiment [1] (setting [7]) was 31%; in experiment [1] (setting [8]) it was 100% (active); in experiment [1] (at 50.0 µM), 98.5% (active); in experiment [2] (setting [7]) it was 14%; in experiment [2] (setting [8]), 100% (active); in experiment [2] (at 50.0 µM), 98.3% (active). The growth inhibition in experiment [6] (setting [7]) is 10%; in experiment [6] (setting [8]), 99% (active); in experiment [6] (at 50.0 µM), 98.7% (active); in experiment [4] (setting [7]) it was -11%; in experiment [4] (setting [8]), 100% (active); in experiment [4] (at 50.0 µM) it was 98.6% (active). Moreover, the figures for the growth inhibition in experiment [5] (setting [7]), in experiment [5] (setting [8]) and in experiment [5] (at 50.0 µM) were 12%, 99% (active) and 98.5% (active), respectively.
